Laboratory results as given in ChEMBL document CHEMBL3988442, “University of Dundee, Small-Polar-MMV Screening Library” (2021).

Key:
[1] = molecular target: T1, Aspartate--tRNA(Asp/Asn) ligase (Mycobacterium tuberculosis (strain ATCC 25618 / H37Rv)) (UniProt P9WFW3); test: Assay for Asp RNA synthetase-1 from Mycobacterium tuberculosis; format: functional; set-up: scale not given: direction of the effect not stated beside the values; settings: 30 µM; further: in the data most compounds retested in dose-response had high values
T1 sequence (whole entry): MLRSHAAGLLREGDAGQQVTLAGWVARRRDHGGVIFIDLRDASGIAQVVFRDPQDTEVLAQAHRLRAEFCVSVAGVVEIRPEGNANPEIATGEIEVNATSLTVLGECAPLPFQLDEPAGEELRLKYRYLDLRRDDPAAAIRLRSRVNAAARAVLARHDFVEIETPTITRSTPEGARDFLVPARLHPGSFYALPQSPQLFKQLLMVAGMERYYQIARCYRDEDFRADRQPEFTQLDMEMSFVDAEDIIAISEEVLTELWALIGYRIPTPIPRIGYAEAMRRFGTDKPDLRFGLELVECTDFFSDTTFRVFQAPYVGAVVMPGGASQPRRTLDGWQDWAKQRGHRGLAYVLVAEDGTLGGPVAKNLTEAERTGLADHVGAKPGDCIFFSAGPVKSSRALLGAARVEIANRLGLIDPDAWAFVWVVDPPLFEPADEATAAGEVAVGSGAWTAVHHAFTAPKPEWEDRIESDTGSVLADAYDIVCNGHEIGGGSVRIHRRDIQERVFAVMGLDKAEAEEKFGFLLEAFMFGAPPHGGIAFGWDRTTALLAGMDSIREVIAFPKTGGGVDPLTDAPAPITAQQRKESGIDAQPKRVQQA

[2] = molecular target: Shiga toxin 2 (Escherichia coli O157:H7) (UniProt P09385+P09386); test: E. coli 0.157:H7 Shiga Toxin SOP - stx2 screening assay; format: functional; set-up: scale not given: direction of the effect not stated beside the values; settings: 30 µM

For `O=C(CC1CC1)NCc1cn2c(n1)CN(CC1CC1)CC2`, the Percent Effect [1] was 4.87% and the Percent Effect [2] was -4.42%.

`CS(=O)(=O)c1ccc(C(O)CN2CCC(c3ccn[nH]3)CC2)cc1` (stereo unspecified) was tested, and the Percent Effect [1] was -7.22% and the Percent Effect [2] was -3.06%.

Work on `CCN1CCC(CNC(=O)NCc2cc(-c3ccc(C)cc3)no2)C1` (stereo unspecified) yielded a Percent Effect [1] of 2.27% and a Percent Effect [2] of -44.9%.

For `Cc1nc(C2CCCN(C(=O)c3scnc3C)C2)no1` (stereo unspecified), the Percent Effect [1] was 1.59% and the Percent Effect [2] was 5.86%.

Work on `Cc1cc(NCc2cc3n(n2)CCCN(S(C)(=O)=O)C3)ncn1` yielded a Percent Effect [1] of -7.29% and a Percent Effect [2] of 25.2%.

`O=C(Nc1cn[nH]c1)c1ccc(O)nc1` showed a Percent Effect [1] of -1.37% and a Percent Effect [2] of 30.3%.

Compound `CCc1nnsc1C(=O)N1CCCN(Cc2nccn2C)CC1` has a Percent Effect [1] of 1.58% and a Percent Effect [2] of 15.5%.

`Cc1noc(C)c1CN(C)CC1CCCN1c1cccnn1` (stereo unspecified) gave a Percent Effect [1] of -1.56% and a Percent Effect [2] of 14.9%.

Work on `Cc1nc(CCNC(=O)NCc2ccc(N(C)C)nc2)cs1` yielded a Percent Effect [1] of -1.75% and a Percent Effect [2] of 6.63%.

In the case of `Cc1cc(CN(Cc2cccs2)CC2CCCO2)no1` (stereo unspecified), the Percent Effect [1] is reported as 1.32% and the Percent Effect [2] is reported as 12.5%.

Work on `c1cnnc(N2CCCC(NCc3nnc(-c4ccco4)o3)C2)c1` (stereo unspecified) yielded a Percent Effect [1] of -0.7% and a Percent Effect [2] of -79.7%.

For `CSCC(CCO)NC(=O)Nc1cccc(Br)c1` (stereo unspecified), the Percent Effect [1] was 8.05% and the Percent Effect [2] was -15.3%.

In the case of `CC(C)n1ccnc1CN1CCCN(C(=O)c2cc(Cl)c[nH]2)CC1`, the Percent Effect [1] is reported as 3.35% and the Percent Effect [2] is reported as -53.1%.

`Cc1ncsc1CN1C[C@@H](OCC2CC2)[C@H]2OCCC[C@H]21` was tested, and the Percent Effect [1] was -6.67% and the Percent Effect [2] was 4.7%.

Compound `O=C(CN1CCCCC1Cn1cncn1)NC1CCN(C2CC2)CC1` (stereo unspecified) has a Percent Effect [1] of -0.234% and a Percent Effect [2] of -4.41%.

Work on `Cc1cnc(C(=O)N2C[C@@H]3CN(CC4CCCC4)CCO[C@@H]3C2)cn1` yielded a Percent Effect [1] of -4.04% and a Percent Effect [2] of -21.5%.

`Cc1ccccc1CSc1nc(N)cc(N2CC[C@@H](O)C2)n1` showed a Percent Effect [1] of 0.861% and a Percent Effect [2] of 5.97%.

In the case of `Cc1ccc(O)c(CNC2CCc3nc(C(C)C)nn3C2)n1` (stereo unspecified), the Percent Effect [1] is reported as 2.88% and the Percent Effect [2] is reported as 1.45%.
